# Experimental data: PMC7862700, “An all-to-all approach to the identification of sequence-specific readers for epigenetic DNA modifications on cytosine”
# Columns and labels:
# Test in all cases: DAPPL (digital affinity profiling via proximity ligation, sequencing); 10 mM Tris-HCl pH 7.5, 50 mM NaCl, 1 mM DTT, 4% glycerol, room temperature, 30 min; GST-TFs on glutathione beads, 16-mer random dsDNA library, 0.1% formaldehyde crosslink after washing; high values mean tight binding
# [1] = biological target: T1, FLI1 (Homo sapiens, UniProt Q01543 1-452); conditions: protein: recombinant; tags: N-terminal GST; dsDNA, one strand shown
# T1 sequence: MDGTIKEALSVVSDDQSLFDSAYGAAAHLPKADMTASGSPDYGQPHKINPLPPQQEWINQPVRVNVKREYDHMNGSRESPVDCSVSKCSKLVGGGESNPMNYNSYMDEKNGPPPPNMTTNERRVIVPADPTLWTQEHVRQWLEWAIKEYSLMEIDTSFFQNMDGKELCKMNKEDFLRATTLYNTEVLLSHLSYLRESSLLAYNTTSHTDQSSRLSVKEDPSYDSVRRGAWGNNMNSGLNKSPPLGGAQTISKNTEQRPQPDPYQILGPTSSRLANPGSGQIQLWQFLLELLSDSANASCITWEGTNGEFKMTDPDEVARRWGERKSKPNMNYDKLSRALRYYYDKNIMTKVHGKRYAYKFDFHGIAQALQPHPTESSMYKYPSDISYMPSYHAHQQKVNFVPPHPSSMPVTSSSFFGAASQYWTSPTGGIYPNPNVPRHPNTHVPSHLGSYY
# Procedure, shortened: (§1)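 GST fusions of human transcription factors were expressed in yeast and captured with glutathione beads. Once given DNA barcodes and pooled alongside a tag-only sample, they were incubated for 30 min at room temperature with 200 nmole of a random double-stranded 16-mer DNA library in Tris/NaCl/DTT/glycerol buffer, then washed, crosslinked (0.1% formaldehyde), proximity-ligated, PCR-amplified and sequenced on an Illumina NextSeq500. The binding signal of each hexamer is its read frequency for a factor divided by its frequency for the tag-only sample.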
# [2] = biological target: T2, ELK1 (Homo sapiens, UniProt P19419 1-428); conditions: protein: recombinant; tags: N-terminal GST; dsDNA, one strand shown
# T2 sequence: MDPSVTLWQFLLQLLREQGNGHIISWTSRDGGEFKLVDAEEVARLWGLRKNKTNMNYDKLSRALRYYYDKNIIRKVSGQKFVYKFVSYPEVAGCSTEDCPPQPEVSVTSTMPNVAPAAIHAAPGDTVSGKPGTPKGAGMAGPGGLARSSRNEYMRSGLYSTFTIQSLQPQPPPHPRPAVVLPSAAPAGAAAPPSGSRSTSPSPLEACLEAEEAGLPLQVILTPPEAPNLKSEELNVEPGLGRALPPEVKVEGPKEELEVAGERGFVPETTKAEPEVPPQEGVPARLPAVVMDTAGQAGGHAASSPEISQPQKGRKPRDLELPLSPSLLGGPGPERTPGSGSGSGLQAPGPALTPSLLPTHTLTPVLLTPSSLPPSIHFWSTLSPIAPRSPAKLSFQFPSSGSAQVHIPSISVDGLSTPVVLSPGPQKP
# Procedure, shortened: as §1
# [3] = biological target: T3, GABPA (Homo sapiens, UniProt Q06546 1-454); conditions: protein: recombinant; tags: N-terminal GST; dsDNA, one strand shown
# T3 sequence: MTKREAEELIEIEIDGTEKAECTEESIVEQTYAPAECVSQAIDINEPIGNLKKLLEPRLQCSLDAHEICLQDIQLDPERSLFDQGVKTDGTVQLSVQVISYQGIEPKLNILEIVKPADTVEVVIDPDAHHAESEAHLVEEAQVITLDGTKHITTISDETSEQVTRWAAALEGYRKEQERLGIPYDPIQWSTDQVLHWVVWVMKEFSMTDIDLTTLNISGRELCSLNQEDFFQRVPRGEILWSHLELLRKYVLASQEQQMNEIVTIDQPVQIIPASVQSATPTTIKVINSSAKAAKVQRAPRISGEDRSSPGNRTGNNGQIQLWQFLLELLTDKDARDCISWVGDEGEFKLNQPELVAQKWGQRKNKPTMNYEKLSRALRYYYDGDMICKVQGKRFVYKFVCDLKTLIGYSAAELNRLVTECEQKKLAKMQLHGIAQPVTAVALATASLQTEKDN
# Procedure, shortened: as §1
# [4] = biological target: T4, ERG (Homo sapiens, UniProt P11308 1-479); conditions: protein: recombinant; tags: N-terminal GST; dsDNA, one strand shown
# T4 sequence: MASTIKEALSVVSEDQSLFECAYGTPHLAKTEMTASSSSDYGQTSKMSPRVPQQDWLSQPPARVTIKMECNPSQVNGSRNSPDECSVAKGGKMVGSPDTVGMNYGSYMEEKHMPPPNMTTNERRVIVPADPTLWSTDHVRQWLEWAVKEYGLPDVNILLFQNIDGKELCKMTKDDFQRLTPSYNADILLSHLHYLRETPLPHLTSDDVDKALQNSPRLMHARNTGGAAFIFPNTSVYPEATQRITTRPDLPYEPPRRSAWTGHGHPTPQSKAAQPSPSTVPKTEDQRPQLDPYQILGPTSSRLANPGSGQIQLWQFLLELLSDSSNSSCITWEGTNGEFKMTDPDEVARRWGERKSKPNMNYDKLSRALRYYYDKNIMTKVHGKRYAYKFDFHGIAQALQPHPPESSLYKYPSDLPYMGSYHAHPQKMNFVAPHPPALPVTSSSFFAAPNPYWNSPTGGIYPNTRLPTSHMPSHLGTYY
# Procedure, shortened: as §1
# [5] = biological target: ELF1 (Homo sapiens, UniProt P32519 1-619); conditions: protein: recombinant; tags: N-terminal GST; dsDNA, one strand shown
# Procedure, shortened: as §1
# [6] = biological target: T5, EHF (Homo sapiens, UniProt Q9NZC4 1-300); conditions: protein: recombinant; tags: N-terminal GST; dsDNA, one strand shown
# T5 sequence: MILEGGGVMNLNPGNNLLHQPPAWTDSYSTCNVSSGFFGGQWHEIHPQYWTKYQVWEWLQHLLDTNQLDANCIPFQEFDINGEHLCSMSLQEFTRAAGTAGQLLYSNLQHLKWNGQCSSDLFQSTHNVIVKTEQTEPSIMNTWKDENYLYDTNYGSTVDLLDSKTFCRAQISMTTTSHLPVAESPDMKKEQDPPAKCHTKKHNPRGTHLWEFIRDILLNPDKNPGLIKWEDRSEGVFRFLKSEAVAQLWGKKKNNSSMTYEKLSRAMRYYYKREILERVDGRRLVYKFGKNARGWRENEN
# Procedure, shortened: as §1
# [7] = biological target: SPI1 (Homo sapiens, UniProt P17947 1-270); conditions: protein: recombinant; tags: N-terminal GST; dsDNA, one strand shown
# Procedure, shortened: as §1
# [8] = biological target: SPIB (Homo sapiens, UniProt Q01892 1-262); conditions: protein: recombinant; tags: N-terminal GST; dsDNA, one strand shown
# Procedure, shortened: as §1
# [9] = biological target: T6, ELK3 (Homo sapiens, UniProt P41970 1-407); conditions: protein: recombinant; tags: N-terminal GST; dsDNA, one strand shown
# T6 sequence: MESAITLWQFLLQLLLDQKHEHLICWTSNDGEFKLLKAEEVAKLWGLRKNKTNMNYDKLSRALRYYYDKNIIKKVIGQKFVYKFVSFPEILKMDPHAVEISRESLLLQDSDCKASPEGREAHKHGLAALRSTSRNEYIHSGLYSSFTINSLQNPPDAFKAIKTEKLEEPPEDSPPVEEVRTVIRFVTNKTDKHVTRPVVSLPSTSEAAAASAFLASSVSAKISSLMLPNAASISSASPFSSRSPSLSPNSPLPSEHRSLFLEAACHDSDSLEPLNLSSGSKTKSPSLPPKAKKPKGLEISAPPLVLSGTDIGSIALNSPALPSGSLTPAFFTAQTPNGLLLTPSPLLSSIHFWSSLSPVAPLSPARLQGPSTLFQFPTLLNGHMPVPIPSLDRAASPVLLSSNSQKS
# Procedure, shortened: as §1
# [10] = biological target: T7, FEV (Homo sapiens, UniProt Q99581 1-238); conditions: protein: recombinant; tags: N-terminal GST; dsDNA, one strand shown
# T7 sequence: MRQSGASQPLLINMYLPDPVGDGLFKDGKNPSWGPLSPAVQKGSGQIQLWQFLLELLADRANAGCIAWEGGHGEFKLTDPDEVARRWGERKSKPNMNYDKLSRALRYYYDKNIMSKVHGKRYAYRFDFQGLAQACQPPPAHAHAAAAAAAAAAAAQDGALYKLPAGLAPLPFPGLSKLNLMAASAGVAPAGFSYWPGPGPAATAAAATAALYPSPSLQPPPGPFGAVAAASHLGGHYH
# Procedure, shortened: as §1
# [11] = biological target: ETV5 (Homo sapiens, UniProt P41161 1-510); conditions: protein: recombinant; tags: N-terminal GST; dsDNA, one strand shown
# Procedure, shortened: as §1
# [12] = biological target: HSF1 (Homo sapiens, UniProt Q00613 1-529); conditions: protein: recombinant; tags: N-terminal GST; chain copies: 3; dsDNA, one strand shown
# Procedure, shortened: as §1
# [13] = biological target: T8, SPIC (Homo sapiens, UniProt Q8N5J4 1-248); conditions: protein: recombinant; tags: N-terminal GST; dsDNA, one strand shown
# T8 sequence: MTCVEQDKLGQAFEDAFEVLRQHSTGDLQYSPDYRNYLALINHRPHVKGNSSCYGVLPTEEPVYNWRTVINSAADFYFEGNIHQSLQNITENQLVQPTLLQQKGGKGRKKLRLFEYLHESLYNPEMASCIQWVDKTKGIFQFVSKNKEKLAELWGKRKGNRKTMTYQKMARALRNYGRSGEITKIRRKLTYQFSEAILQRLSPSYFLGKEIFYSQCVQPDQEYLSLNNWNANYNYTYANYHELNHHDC
# Procedure, shortened: as §1
# [14] = biological target: ELF4 (Homo sapiens, UniProt Q99607 1-663); conditions: protein: recombinant; tags: N-terminal GST; dsDNA, one strand shown
# Procedure, shortened: as §1
# [15] = biological target: T9, ELK4 (Homo sapiens, UniProt P28324-2 1-405); conditions: protein: recombinant; tags: N-terminal GST; dsDNA, one strand shown
# T9 sequence: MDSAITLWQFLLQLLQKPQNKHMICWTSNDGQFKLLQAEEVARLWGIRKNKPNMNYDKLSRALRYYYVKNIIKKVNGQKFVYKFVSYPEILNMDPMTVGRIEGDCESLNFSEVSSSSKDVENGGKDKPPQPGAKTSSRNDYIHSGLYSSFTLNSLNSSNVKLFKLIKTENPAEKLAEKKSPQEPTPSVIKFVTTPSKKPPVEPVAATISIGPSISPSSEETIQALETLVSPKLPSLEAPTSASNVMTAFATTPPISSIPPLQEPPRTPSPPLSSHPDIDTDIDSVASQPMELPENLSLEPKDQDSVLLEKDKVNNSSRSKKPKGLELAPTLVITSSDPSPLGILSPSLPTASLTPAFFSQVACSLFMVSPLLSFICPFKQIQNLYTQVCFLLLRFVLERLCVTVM
# Procedure, shortened: as §1
# [16] = biological target: T10, ETV2 (Homo sapiens, UniProt O00321 1-342); conditions: protein: recombinant; tags: N-terminal GST; dsDNA, one strand shown
# T10 sequence: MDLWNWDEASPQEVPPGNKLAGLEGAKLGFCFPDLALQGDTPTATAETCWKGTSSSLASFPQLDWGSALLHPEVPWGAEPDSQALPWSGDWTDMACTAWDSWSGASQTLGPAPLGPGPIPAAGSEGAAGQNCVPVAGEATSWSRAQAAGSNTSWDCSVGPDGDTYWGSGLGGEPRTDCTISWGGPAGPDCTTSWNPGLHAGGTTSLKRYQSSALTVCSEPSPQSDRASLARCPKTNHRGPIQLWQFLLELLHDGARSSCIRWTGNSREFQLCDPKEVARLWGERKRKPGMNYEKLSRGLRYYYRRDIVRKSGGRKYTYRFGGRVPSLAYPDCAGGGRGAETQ
# Procedure, shortened: as §1
# [17] = biological target: T11, ELF3 (Homo sapiens, UniProt P78545 1-371); conditions: protein: recombinant; tags: N-terminal GST; dsDNA, one strand shown
# T11 sequence: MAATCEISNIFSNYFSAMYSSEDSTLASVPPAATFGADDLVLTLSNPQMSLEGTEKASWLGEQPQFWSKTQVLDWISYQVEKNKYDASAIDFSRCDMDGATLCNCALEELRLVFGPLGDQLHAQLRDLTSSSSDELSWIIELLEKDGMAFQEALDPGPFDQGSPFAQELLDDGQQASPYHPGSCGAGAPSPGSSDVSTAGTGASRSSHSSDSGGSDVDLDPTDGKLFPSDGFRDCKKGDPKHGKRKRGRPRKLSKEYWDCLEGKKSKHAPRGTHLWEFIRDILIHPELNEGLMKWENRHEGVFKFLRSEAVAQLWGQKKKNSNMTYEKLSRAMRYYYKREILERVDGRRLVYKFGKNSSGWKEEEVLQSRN
# Procedure, shortened: as §1
# [18] = biological target: CRX (Homo sapiens, UniProt O43186 1-299); conditions: protein: recombinant; tags: N-terminal GST; dsDNA, one strand shown
# Procedure, shortened: as §1
# [19] = biological target: ETV1 (Homo sapiens, UniProt P50549 1-477); conditions: protein: recombinant; tags: N-terminal GST; dsDNA, one strand shown
# Procedure, shortened: as §1
# Sequence of HSF1 (Q00613 whole entry): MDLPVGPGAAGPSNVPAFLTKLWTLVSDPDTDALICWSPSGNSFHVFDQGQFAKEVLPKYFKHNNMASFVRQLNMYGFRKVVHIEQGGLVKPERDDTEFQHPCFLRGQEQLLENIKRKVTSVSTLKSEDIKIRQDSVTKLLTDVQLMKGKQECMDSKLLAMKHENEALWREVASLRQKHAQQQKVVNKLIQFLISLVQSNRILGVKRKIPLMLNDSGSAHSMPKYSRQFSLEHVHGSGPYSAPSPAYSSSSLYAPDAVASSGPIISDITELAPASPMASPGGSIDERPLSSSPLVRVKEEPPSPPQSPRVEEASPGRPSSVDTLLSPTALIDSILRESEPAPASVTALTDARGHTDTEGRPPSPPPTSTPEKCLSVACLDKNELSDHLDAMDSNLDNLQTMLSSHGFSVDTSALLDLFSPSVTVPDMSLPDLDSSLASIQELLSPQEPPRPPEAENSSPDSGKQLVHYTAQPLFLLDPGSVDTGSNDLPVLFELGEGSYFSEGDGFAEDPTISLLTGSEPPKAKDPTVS
# Sequence of ELF1 (P32519 whole entry): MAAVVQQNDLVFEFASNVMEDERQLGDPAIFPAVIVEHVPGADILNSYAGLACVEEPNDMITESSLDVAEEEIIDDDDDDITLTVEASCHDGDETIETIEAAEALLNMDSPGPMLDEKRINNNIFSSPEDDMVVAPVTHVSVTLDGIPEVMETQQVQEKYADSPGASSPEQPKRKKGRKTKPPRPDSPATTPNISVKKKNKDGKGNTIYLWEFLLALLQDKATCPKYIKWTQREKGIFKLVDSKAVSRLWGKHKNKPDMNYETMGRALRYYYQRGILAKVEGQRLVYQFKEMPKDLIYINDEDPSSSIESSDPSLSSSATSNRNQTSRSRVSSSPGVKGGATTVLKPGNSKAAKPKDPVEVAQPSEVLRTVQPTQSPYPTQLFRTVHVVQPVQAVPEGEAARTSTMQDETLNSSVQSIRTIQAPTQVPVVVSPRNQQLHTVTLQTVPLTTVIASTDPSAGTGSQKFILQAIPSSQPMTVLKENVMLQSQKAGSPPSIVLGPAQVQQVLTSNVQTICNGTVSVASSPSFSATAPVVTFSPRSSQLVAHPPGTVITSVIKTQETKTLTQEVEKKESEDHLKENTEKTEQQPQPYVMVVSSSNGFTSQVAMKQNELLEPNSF
# Sequence of ETV5 (P41161 whole entry): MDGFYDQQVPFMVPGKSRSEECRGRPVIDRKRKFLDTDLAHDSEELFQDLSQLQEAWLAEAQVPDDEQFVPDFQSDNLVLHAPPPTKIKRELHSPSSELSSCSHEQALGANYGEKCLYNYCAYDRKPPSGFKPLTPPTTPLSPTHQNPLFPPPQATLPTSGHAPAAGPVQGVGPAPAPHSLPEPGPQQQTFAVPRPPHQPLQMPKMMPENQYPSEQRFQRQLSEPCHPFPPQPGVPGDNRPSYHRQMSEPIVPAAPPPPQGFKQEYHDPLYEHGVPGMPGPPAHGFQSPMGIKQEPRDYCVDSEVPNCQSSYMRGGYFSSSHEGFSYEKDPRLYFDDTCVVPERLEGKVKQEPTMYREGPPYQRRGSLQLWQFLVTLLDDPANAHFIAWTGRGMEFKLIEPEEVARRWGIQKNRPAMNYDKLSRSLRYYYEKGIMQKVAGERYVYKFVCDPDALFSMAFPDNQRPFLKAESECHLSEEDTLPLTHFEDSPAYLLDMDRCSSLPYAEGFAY
# Sequence of SPIB (Q01892 whole entry): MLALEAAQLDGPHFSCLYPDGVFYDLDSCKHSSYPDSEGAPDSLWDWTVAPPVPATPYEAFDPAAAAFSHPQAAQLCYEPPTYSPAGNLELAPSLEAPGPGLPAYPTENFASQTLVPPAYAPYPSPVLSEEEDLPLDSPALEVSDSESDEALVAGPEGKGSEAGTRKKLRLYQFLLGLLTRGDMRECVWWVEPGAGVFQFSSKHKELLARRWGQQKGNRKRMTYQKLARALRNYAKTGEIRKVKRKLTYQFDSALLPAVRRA
# Sequence of ETV1 (P50549 whole entry): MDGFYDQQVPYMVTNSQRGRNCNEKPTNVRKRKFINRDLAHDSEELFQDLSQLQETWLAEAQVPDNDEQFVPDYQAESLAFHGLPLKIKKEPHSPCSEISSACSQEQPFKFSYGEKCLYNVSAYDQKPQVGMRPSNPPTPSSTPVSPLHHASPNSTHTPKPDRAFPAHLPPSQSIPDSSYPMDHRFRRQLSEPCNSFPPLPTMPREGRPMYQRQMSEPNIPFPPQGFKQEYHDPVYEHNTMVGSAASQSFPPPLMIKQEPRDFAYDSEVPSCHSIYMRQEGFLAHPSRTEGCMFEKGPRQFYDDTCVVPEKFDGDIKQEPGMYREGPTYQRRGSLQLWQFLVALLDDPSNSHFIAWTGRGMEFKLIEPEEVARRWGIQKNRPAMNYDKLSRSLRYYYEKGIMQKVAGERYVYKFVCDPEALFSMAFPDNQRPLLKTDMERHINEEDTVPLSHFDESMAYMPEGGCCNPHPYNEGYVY
# Sequence of ELF4 (Q99607 whole entry): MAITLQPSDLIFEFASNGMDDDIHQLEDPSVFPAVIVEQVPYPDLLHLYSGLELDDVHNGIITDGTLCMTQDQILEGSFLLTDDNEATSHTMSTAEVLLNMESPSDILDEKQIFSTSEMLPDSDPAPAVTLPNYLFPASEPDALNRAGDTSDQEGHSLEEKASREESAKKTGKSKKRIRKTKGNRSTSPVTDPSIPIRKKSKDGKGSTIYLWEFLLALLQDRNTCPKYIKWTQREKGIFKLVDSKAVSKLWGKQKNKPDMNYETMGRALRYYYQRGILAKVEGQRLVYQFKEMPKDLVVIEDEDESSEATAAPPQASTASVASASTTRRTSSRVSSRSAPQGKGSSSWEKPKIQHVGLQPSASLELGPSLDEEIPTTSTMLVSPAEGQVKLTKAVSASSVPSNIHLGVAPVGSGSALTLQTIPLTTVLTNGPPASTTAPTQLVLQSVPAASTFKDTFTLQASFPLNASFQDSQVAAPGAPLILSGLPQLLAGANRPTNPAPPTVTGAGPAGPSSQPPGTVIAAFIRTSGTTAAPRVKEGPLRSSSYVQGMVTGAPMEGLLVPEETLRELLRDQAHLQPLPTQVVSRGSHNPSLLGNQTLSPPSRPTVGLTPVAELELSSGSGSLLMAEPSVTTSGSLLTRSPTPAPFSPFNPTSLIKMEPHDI
# Sequence of CRX (O43186 whole entry): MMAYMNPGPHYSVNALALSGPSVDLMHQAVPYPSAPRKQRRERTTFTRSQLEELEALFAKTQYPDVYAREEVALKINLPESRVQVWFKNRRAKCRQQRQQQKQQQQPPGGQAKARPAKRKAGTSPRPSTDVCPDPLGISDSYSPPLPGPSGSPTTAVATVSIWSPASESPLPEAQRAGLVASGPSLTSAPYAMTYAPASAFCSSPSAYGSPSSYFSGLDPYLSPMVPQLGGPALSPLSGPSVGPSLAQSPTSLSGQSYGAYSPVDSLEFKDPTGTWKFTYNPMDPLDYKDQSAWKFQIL
sequence,measurement,setting,value
GCTCCT,binding signal,[1],"1.54 fold enrichment (6-mer frequency, TF over GST control)"
same,binding signal,[2],"1.39 fold enrichment (6-mer frequency, TF over GST control)"
same,binding signal,[3],"1.52 fold enrichment (6-mer frequency, TF over GST control)"
same,binding signal,[4],"1.32 fold enrichment (6-mer frequency, TF over GST control)"
same,binding signal,[5],"1.45 fold enrichment (6-mer frequency, TF over GST control)"
same,binding signal,[6],"1.41 fold enrichment (6-mer frequency, TF over GST control)"
same,binding signal,[7],"1.4 fold enrichment (6-mer frequency, TF over GST control)"
same,binding signal,[8],"1.46 fold enrichment (6-mer frequency, TF over GST control)"
same,binding signal,[9],"1.33 fold enrichment (6-mer frequency, TF over GST control)"
same,binding signal,[10],"1.46 fold enrichment (6-mer frequency, TF over GST control)"
same,binding signal,[11],"1.4 fold enrichment (6-mer frequency, TF over GST control)"
same,binding signal,[12],"1.29 fold enrichment (6-mer frequency, TF over GST control)"
same,binding signal,[13],"1.44 fold enrichment (6-mer frequency, TF over GST control)"
same,binding signal,[14],"1.51 fold enrichment (6-mer frequency, TF over GST control)"
same,binding signal,[15],"1.33 fold enrichment (6-mer frequency, TF over GST control)"
same,binding signal,[16],"1.57 fold enrichment (6-mer frequency, TF over GST control)"
same,binding signal,[17],"1.57 fold enrichment (6-mer frequency, TF over GST control)"
same,binding signal,[18],"1.34 fold enrichment (6-mer frequency, TF over GST control)"
same,binding signal,[19],"1.46 fold enrichment (6-mer frequency, TF over GST control)"
